# Test results: PubChem BioAssay (NCI)
# Compounds without any hit were thinned out: in the full panel of roughly 79,000, 15% have a hit. Active and inactive are the calls of the source. Cut-off read from the data, not from the text of the source: active = growth inhibition above about 70%; inactive = the rest. Where a SMILES comes first, the peptide text is derived from it. The star is where a group is joined. Cbz = O=C(OCc1ccccc1)*
# Assay: NCI Yeast Anticancer Drug Screen. Data for the cln2 rad14 strain (AID 165);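 note: 0% = growth equal to vehicle treated cultures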
# Conditions: S. cerevisiae cln2 rad14 strain, at 50.0 µM, hits give high values
# Experimental: Growth inhibition of yeast strains with defined genetic alterations is measured as a screen for potential anti-cancer activity. Selected strains with alterations in DNA damage repair or cell cycle control were exposed to compounds and growth inhibition was measured relative to vehicle treated controls. The strain used in this assay is cln2 rad14
row,SMILES,growth inhibition
1,N#CC(=S)N(C(=O)c1ccc(Cl)cc1)c1ccccc1Cl,-18.9% (inactive)
2,COc1ccc(CC(N)C(=O)N2CCCCC2)cc1 (stereo not given),8.15% (inactive)
3,OCCCCCCCCCCCBr,-27.1% (inactive)
4,CCOC(=O)CCc1cn2cc(Br)nc(OC)c2n1,19.9% (inactive)
5,COc1ccc(C(O)C2CCCN(C)S2(=O)=O)cc1 (stereo not given),15.5% (inactive)
6,CCOC(=O)c1nc2ccc(OC)cc2c2c1Cc1ccccc1-2,8.3% (inactive)
7,CC(C)(C)C(=O)[CH-]C(=O)C(C)(C)C.CC(C)(C)C(=O)[CH-]C(=O)C(C)(C)C.CN(C)c1ccc([O-])cc1.CN(C)c1ccc([O-])cc1.[Ti+4],12.2% (inactive)
8,N#Cc1c2c(c(N3CCCCC3)n3c1nc1ccccc13)CCC2,8% (inactive)
9,NC(=O)NC(=O)OCCOC(=O)NC(N)=O,-16.7% (inactive)
10,O=c1cc([N+](=O)[O-])c2c([nH]1)CCC2,-27.8% (inactive)
11,C1OC2OC3OCOC3C2O1 (stereo not given),-58.2% (inactive)
12,CC12CC3(C)CC(C)(C1)CC(C(NC(C)(C)C)C(=O)O)(C2)C3 (stereo not given),5.7% (inactive)
13,CC(C)C(C)(C)C(N)=O,13.9% (inactive)
14,COc1cc2c(cc1OC)C(=O)C(C1=C(SC(=N)N)C(=O)c3cc(OC)c(OC)cc31)C2 (stereo not given),-0.65% (inactive)
15,NC(=O)N/N=C/c1cccc2ccccc12,6.35% (inactive)
16,O=C(O)/C=C/c1ccc(OCc2ccccc2)c(OCc2ccccc2)c1,-10.9% (inactive)
17,CCC(=O)Oc1ccc(C(OC(=O)CC)OC(=O)CC)cc1OC,-20.2% (inactive)
18,COc1ccc2c(c1)C1=C(CC2)C(=O)OC1=O,2.8% (inactive)
19,COc1ccccc1NC(=O)C1=C(C)NC(C)=C(C(=O)Nc2ccccc2OC)C1c1ccccc1Cl,17.9% (inactive)
20,Oc1cccc(Oc2cccc(Oc3cccc(O)c3)c2)c1,-8.65% (inactive)

row,SMILES,growth inhibition
1,C=CCOC(C)OCC=C,-23.5% (inactive)
2,NC(=O)C(N)CC(=O)O (stereo not given),-16.1% (inactive)
3,CCCCCC1c2cc(O)ccc2OC1N1CCOCC1 (stereo not given),48.6% (inactive)
4,COC(=O)C1CC2CC1C1C2SC(F)(F)C1(F)F (stereo not given),7.8% (inactive)
5,Cc1ccc(-c2oc(-c3ccc(C)cc3)c3cc(C)c(C)cc23)cc1,8.5% (inactive)
6,Cn1cc(/C=C/C(=O)c2ccccc2[N+](=O)[O-])c2ccccc21,18.1% (inactive)
7,C=CCNC(=O)N(CCC)CCCC(NC(C)=O)C(=O)NCc1ccccc1 (stereo not given),10.4% (inactive)
8,CCOC(=O)C(C)NC(=O)C(C)NC(=O)C(C)NC(=O)C(C)NC(=O)C(C)NC(=O)C(C)NC(=O)C(C)NC(=O)OCc1ccccc1 (stereo not given) (Cbz-AAAAAAA-OEt; configuration not given here),16.6% (inactive)
9,CC(NC(=O)NCCCl)C1CC1 (stereo not given),-11.8% (inactive)
10,O=C1C(c2ccccc2)=C(c2ccccc2)c2ccccc21,-18.4% (inactive)
11,COc1cccc(Cc2cncc3c(O)c(OC)ccc23)c1O,3% (inactive)
12,N#Cc1nnn2c1nc(N)c1c(Cl)cccc12,-0.05% (inactive)
13,O=C(O)/C=C(/C(=O)O)c1cccn1Cc1ccccc1,17.4% (inactive)
14,c1ccc(C(=C2CCC2)c2c3ccccc3cc3ccccc23)cc1,5.8% (inactive)
15,COC(=O)C(CCS(=O)(=O)CC(=O)C(=O)Nc1cccc(C(C)=O)c1)C(=O)OC,-17.1% (inactive)
16,CC(C)(C)[C@@H]1NC(=O)CN1C(=O)OCc1ccccc1,-17.1% (inactive)
17,Cc1ccccc1C(=O)OC1CCCC1,-19.4% (inactive)
18,COc1ccc2c(NCCCCCCNc3c4ccccc4nc4cc(OC)ccc34)c3ccccc3nc2c1,87.5% (active)
19,COC(=O)C1CCC2C3CCCCC3CCC2C1(C)C(=O)OC (stereo not given),-28.4% (inactive)
20,O=C(c1no[n+]([O-])c1C(=O)c1csc2ccccc12)c1csc2ccccc12,-39.9% (inactive)
